Results filed as inconclusive are left out. A number with no mark means an inactive call. Active and inactive are the calls of the source. Calls follow the shape of the dose curve; as a rule, active = well fitted inhibition curve with a large enough effect; inconclusive = small, poorly fitted or top-dose-only effect; inactive = no such curve, though single readings can be large or run the other way.
Potency is read from the fitted curve at half-maximal effect.

The assay in a line: BET inhibitor-based combinations targeting novel dependencies in MECOM-rearranged (r) AML: MV-4-11 cell line (AID 2202233). Also: nearly all actives have a fitted effect of over 45% in size. The following applies: MV-4-11 AML viability, CellTiter-Glo luminescence, 48 h; series mostly up to 46 µM; viability, % of control: at the top concentration. From the text: Ecotropic viral insertion site 1 (EVI1) is located on chromosome 3q26.2 as part of the MECOM (MDS and EVI1 complex) locus. Under normal hematopoiesis, EVI1 is a regulator of hematopoietic stem cell maintenance and self-renewal and EVI1 levels decrease as the cells differentiate. In approximately 5-10% of de novo acute myeloid leukemia (AML) EVI1 is aberrantly expressed, including Chromosomal inv(3)(q21;q26.2) or t(3;3)(q21;q26.2) alterations (MECOM-r) that account for about 50% of AML with EVI1 overexpression 31. AMLs with high levels of EVI1 have a poor prognosis and an overall survival time averaging between 10-14 months. EVI1 overexpression confers resistance in leukemia cells, highlighting the need to develop new targeted therapies for EVI1 overexpressing AMLs. Here, we performed an unbiased chemical drug screening by evaluating the single agent activity of a collection of 2,480 oncology-focused, approved and investigational drugs (NCATS Mechanism Interrogation Plates, MIPE v5.0) against a panel of seven AML cell lines. These included four MECOM-r cell-lines (AML-191, AML-194, UCSD-AML1 and HNT-34) and three non-MECOM-r AMLs (MV4-11, OCI-AML3 and SET-2). Exploiting the mechanistic redundancy built in the library, we identified target-level sensitivities in MECOM-r AML cells and relative activity as compared to other AML subtypes.
A collection of 2480 mechanistically annotated dugs (MIPE v5.0) was used to screen four 3q26.2 rearranged AML cell lines and three non-3q26.2 rearranged AML cell lines. This library purposely exploits redundancy by including multiple inhibitors of key onco-targets, while simultaneously encompassing mechanistic diversity, targeting more than 800 distinct mechanisms of action. Briefly, cells were seeded in 5 uL of growth media using a Multidrop Combi dispenser into 1536 well white polystyrene tissue culture treated plates (Corning) at a density of 500cells/well. For each cell-line, for each of the 2480 drugs in MIPE v5.0 library, an 11-point dose curve was generated via a 1536 pin-tool. Plates were incubated for 48 hr at standard incubator conditions, covered by a stainless steel gasketed lid to prevent evaporation. Cell viability was determined by luminescence based, Cell Titer Glo assay (Promega). In detail, 3 uL of Cell Titer Glo were added to each well and plates were incubated at room temperature for 15 min with a stainless-steel lid in place. Luminescence readings were taken using a Viewlux (PerkinElmer) with a 2 s exposure time per plate. Compound dose-response curves were normalized to DMSO and empty well controls on each plate. Quantitative drug activity data from dose-response curves was determined utilizing area Under the Curve (AUC) and Z-transformed AUC (Z-AUC, a mean-centering transformation applied to each individual cell-line screened).
On the technique in general: ATP-based viability assays read luminescence as a measure of living cells.
Consider `CN(C)C/C=C/C(=O)Nc1ccc(C(=O)Nc2cccc(Nc3ncc(Cl)c(-c4c[nH]c5ccccc45)n3)c2)cc1`, for which the Potency is 0.0468 µM (active).

As to `NS(=O)(=O)c1cc2c(cc1Cl)NCNS2(=O)=O`, the “viability, % of control” value is 108%.

In the case of `C[C@H]1Oc2cc(cnc2N)-c2c(nn(C)c2C#N)CN(C)C(=O)c2ccc(F)cc21`, the Potency is 18.6 µM (active).

Regarding `COc1cc(CCc2cc(NC(=O)c3ccc(N4C[C@@H](C)N[C@@H](C)C4)cc3)n[nH]2)cc(OC)c1`, the Potency was 2.09 µM (active).

As to `NC(=O)NO`, the “viability, % of control” value is 122%.

Turning to `CC[C@@H]1C(=O)N(C)c2cnc(Nc3ccc(C(=O)NC4CCN(C)CC4)cc3OC)nc2N1C1CCCC1`, the Potency is 0.105 µM (active).

Consider `CN(N=O)C(=O)N[C@@H]1[C@@H](O)[C@H](O)[C@@H](CO)O[C@@H]1O`, for which the “viability, % of control” value is 122%.

In the case of `NNC(=O)c1ccncc1`, the “viability, % of control” value is 114%.

Regarding `C[C@H](CCC(=O)O)[C@H]1CCC2C3C[C@H](O)[C@@H]4C[C@H](O)CC[C@]4(C)C3CC[C@@]21C` (stereo not given in full), the “viability, % of control” value is 112%.

`CC(C)(C)NC(=O)Nc1cccc(Nc2ncc(F)c(NC(C)(C)CO)n2)c1`: the Potency was 2.63 µM (active).

Turning to `CN1CCN(C2CCN(C(=O)Nc3cc(Oc4ccc(NC(=O)C5(C(=O)Nc6ccc(F)cc6)CC5)c(F)c4)ccn3)CC2)CC1`, the Potency is 0.296 µM (active).

`NC(=O)Nc1sc(-c2ccc(F)cc2)cc1C(N)=O`: the Potency is 1.86 µM (active).

Take `CC(C)c1ccc2c(c1)c(SC(C)(C)C)c(CC(C)(C)C(=O)O)n2Cc1ccc(Cl)cc1`: the Potency was 20.9 µM (active).

Consider `CC(C)C[C@@H](C(=O)N[C@H](C(=O)OC1CCCC1)c1ccccc1)[C@H](O)C(=O)NO`, for which the Potency is 3.32 µM (active).

Consider `COc1cc(NC(=O)c2ccc(-c3ccc(Cl)cc3)o2)cc(OC)c1`, for which the “viability, % of control” value was 114%.

On to `Nc1ccccc1NC(=O)c1ccc(CNC(=O)OCc2cccnc2)cc1`, for which the Potency was 1.48 µM (active).

For `Cn1c(=O)c2c(ncn2C)n(C)c1=O`, the “viability, % of control” value is 89.8%.

On to `CC1(C)CC(=O)c2c(C(F)(F)F)nn(-c3ccc(C(N)=O)c(NC4CCC(O)CC4)c3)c2C1` (stereo not given), for which the Potency is 0.0372 µM (active).

As to `Cc1[nH]nc2ccc(-c3cncc(OC[C@@H](N)Cc4ccccc4)c3)cc12`, the Potency is 0.132 µM (active).

For `CN(CCOc1ccc(CC2SC(=O)NC2=O)cc1)c1ccccn1` (stereo not given), the “viability, % of control” value is 103%.

As to `CC(C)N(CCCNC(=O)Nc1ccc(C(C)(C)C)cc1)C[C@H]1O[C@@H](n2cc(Br)c3c(N)ncnc32)[C@H](O)[C@@H]1O`, the Potency was 20.9 µM (active).

Take `CCOc1cc2ncc(C#N)c(Nc3ccc(OCc4ccccn4)c(Cl)c3)c2cc1NC(=O)/C=C/CN(C)C`: the Potency was 2.09 µM (active).

Take `CC(C)n1nc(-c2ccc3oc(N)nc3c2)c2c(N)ncnc21`: the Potency is 0.0372 µM (active).

Consider `Cc1cc(C(C)(C)C)cc(C)c1CC1=NCCN1`, for which the Potency was 18.6 µM (active).

In the case of `Cc1cc(Nc2cc(NC(=O)c3c(Cl)cccc3Cl)ccn2)nc(N)n1`, the Potency is 0.332 µM (active).

On to `CN1CC[C@@H](c2c(O)cc(O)c3c(=O)cc(-c4ccccc4Cl)oc23)[C@@H](O)C1`, for which the Potency was 0.468 µM (active).

Turning to `O=C(Nc1ccc(OC(F)(F)F)cc1)c1sccc1NCc1ccnc2ccccc12`, the Potency was 6.61 µM (active).

Take `COc1cc2c(Nc3ccc(Br)cc3F)ncnc2cc1OCC1CCN(C)CC1`: the Potency is 3.32 µM (active).

In the case of `O=c1[nH]cnc2[nH]ncc12`, the “viability, % of control” value was 109%.

Regarding `Cn1ncnc1[C@H]1c2n[nH]c(=O)c3cc(F)cc(c23)N[C@@H]1c1ccc(F)cc1`, the Potency was 0.0332 µM (active).

Take `O=C(O)C1=CC(O)C(O)[C@H](O)C1` (stereo not given in full): the “viability, % of control” value was 113%.

Turning to `O=C(C(c1ccccc1)c1ccccc1)N1CCN(CC(O)COc2cccc3ncccc23)CC1` (stereo not given), the Potency is 18.6 µM (active).

Regarding `COc1cc(/C=C(\C#N)C(=O)Nc2nnc(C(F)(F)F)s2)ccc1OCc1ccc(C(F)(F)F)cc1C(F)(F)F`, the “viability, % of control” value is 109%.

For the compound `CC(C)C[C@H](CO)Nc1nc(S[C@@H](C)c2ccccc2)nc2nc(N)sc12`, the Potency is 26.3 µM (active).

For the compound `O=C(NCc1cccc(O)c1)Nc1nc(-c2ccncc2)cs1`, the Potency was 9.34 µM (active).

For `N#Cc1ccc(NC(=O)Nc2ccccc2Br)c2n[nH]nc12`, the “viability, % of control” value was 101%.

For the compound `CCCCS(=N)(=O)CCC(N)C(=O)O` (stereo not given), the Potency is 21.5 µM (active).

With `Cc1nc(Nc2n[nH]c3c2CN(C(=O)N[C@H](CN(C)C)c2ccccc2)C3(C)C)c2sccc2n1`, the Potency is 0.0235 µM (active).

`Cc1cc(F)c(C(=O)Nc2cccc(-c3nncn3C(C)C)n2)cc1-n1cnc(C2CC2)c1`: the Potency is 10.5 µM (active).

`C[C@H](NC(=O)[C@@H](O)c1cc(F)cc(F)c1)C(=O)N[C@@H]1C(=O)N(C)c2ccccc2-c2ccccc21`: the “viability, % of control” value is 72.6%.
